NTMT1 inhibitor: blocks human N-terminal methyltransferase 1 activity; Q9BV86; NTMT1 MTase-Glo SAH luminescence, purified enzyme; Potency, µM (doses to about 114 µM), without a hit: at the top dose activity change, negative = inhibition, actives largely listed as inhibitors; actives 2.5% (n = 59,000);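 note: plate controls were DMSO vehicle for no effect and no enzyme for full effect; nearly all actives have a fitted effect of over 65% in size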
Target sequence (Q9BV86 whole entry, looked up): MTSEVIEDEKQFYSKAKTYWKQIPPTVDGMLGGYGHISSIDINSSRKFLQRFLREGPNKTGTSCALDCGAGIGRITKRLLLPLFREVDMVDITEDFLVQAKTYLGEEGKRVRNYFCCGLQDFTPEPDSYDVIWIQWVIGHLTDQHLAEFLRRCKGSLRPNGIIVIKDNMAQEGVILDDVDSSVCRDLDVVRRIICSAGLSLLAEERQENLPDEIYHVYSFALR
HTT promoter inh: inhibitors of huntingtin promoter activity; HEK293 HTT promoter firefly luciferase reporter, 24 h; Potency, µM (series often up to 57.5 µM), inactives show top-dose activity change, negative = inhibition, most hits filed as inhibitors; actives 0.93% (n = 48,000); AID 1508623; note: nearly all actives have a fitted effect of over 50% in size
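Luminescence was read after Dual-Glo reagent and a 10 min room-temperature incubation. Values were normalized to vehicle (0% activity) and zero RLU (-100% activity). Reporter HEK293 cells had been exposed to compounds (up to 57.5 uM final) for 24 h.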
HTT-AS promoter: activators of huntingtin-antisense promoter activity | Potency, µM (doses to about 57.5 µM), without a hit: at the top dose activity change, positive = activation, most hits filed as activators | HEK293 HTT-AS promoter firefly luciferase reporter, 24 h; response scale: percent change from vehicle, -100% = no light | actives 0.24% (n = 48,000); note: nearly all actives have a fitted effect of over 55% in size
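Firefly luciferase signal from promoter-reporter HEK293 cells was scaled between vehicle (0%) and zero RLU (-100%). Compounds were tested at final concentrations of up to 57.5 uM over 24 h at 37 degrees C. PTC124 at 50 uM final served as control inhibitor.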
An asterisk follows results filed as active; ? = inconclusive; · = not tested or not shown; ! = repeats disagree; [ ] = remark or other dose. The full list was thinned out, with hits kept by preference. Calls come from the whole dose curve; as a rule, active = well fitted curve in the direction sought with a large enough effect; inconclusive = small, poorly fitted or top-dose-only effect, or another doubt; inactive = no such curve, though single readings can be large; an effect the other way counts as inactive or inconclusive. Potency is the fitted concentration of half-maximal effect.

SMILES	NTMT1 inhibitor	HTT promoter inh	HTT-AS promoter
Cc1cc(N2CCOCC2)cc2[nH]c(-c3c(NCC(O)c4cccc(Cl)c4)cc[nH]c3=O)nc12 (stereo not given)	0%	·	·
COc1cc(OC)c(C(CC(=O)N2CC(C)CC(C)C2)c2ccc3c(c2)OCO3)c(OCC(N)=O)c1 (stereo not given)	13%[228 µM]	·	·
COc1cc(C(=O)NC2CCN(C)CC2)c(F)cc1Nc1ncc2c(n1)N(C1CCCC1)CC(F)(F)C(=O)N2C	28µM*	·	·
CC1(C)CC[C@]2(C(=O)O)CC[C@]3(C)C(=CC[C@@H]4[C@@]5(C)C[C@@H](O)[C@H](O)C(C)(C)[C@@H]5CC[C@]43C)[C@@H]2C1	18%	·	·
Cc1c(Cl)cccc1NC(=O)N1CCN(Cc2cc(=O)n3nc(-c4ccccc4F)sc3n2)CC1	0%	-14%	0%
O=C(NC1CCCc2c1cnn2CCO)c1ccccn1 (stereo not given)	12%	·	·
Cc1cccc(CNc2ncnc3ccc(-c4cccnc4)cc23)c1	-10%	·	·
Cn1cncc1[C@@](N)(c1ccc(Cl)cc1)c1ccc2c(c1)c(-c1cccc(Cl)c1)cc(=O)n2C	22µM*!	-29%	-36%
CN(C)C(=S)SC(=S)N(C)C	25µM*	?	-60%
COc1ccc(-c2nc(CSCC(=O)N3CCN(c4ccccc4)CC3)c(C)o2)cc1	3%	?	-57%
Cc1cccc(CNc2ccnc(-c3cccc4ccccc34)n2)c1	6%	·	·
Cc1ccc(N2CCN(C(=O)c3ccc4c(Cl)c5c(nc4c3)CCCC5)CC2)c(C)c1	4%	-6%	-9%
COc1cnc(-c2ccccc2C(C)C)nc1NCc1ccc(-c2cccnc2)cc1	13%	·	·
Cc1cccc(CNc2nc(-c3ccccc3C(F)(F)F)nc3ccccc23)c1	13%	·	·
CCOc1ccc(-c2oc3ccccc3c(=O)c2O)cc1OCC	6%	25%	?
CCCCc1ccc(NC(=O)c2ccc3c(c2)CCN3S(=O)(=O)CC)cc1	-17%	22µM*	-47%
CCC(=O)N1c2ccc(S(=O)(=O)N3CCN(c4ccccc4Cl)CC3)cc2CC1C (stereo not given)	89µM*	?	-41%
C=Cc1c(C)c2cc3[nH]c(cc4nc(cc5nc(cc1[nH]2)C(C)=C5CCC(=O)O)C(CCC(=O)O)=C4C)c(C)c3C=C	25µM*	1%	-7%
COc1ccc(C2CC(=O)N3CN(C4CCCCC4)CSC3=C2C#N)cc1 (stereo not given)	13µM*	7%	5%
CCC1=C(C)C(=O)C(C)CC12C(=O)CCC2C(=O)O (stereo not given)	5%[57.5 µM]	·	·
COc1ccc(CCNC(=O)Cn2nc(C)c3c(C)n(-c4ccc(C)cc4)nc3c2=O)c(OC)c1	45µM*	2.5µM*	-68%
Cn1nccc1Nc1nccc(-c2cc3c(s2)C(C)(C)N(CCN2CCOCC2)C3=O)n1	3%	·	·
CC1(C)CC[C@]2(C(=O)O)CC[C@]3(C)C(=CCC4[C@@]5(C)C[C@@H](O)[C@H](O)[C@@](C)(CO)C5CC[C@]43C)[C@@H]2[C@@H]1O (stereo not given in full)	21%[29.8 µM]	·	·
CCN=C1N[C@@H]2[C@@H](O)[C@H](O)[C@@H](CO)O[C@@H]2S1	2%[57.5 µM]	·	·
Oc1ccc(CNc2cc(Br)ccn2)c2cccnc12	0%	·	·
SMILES	NTMT1 inhibitor	HTT promoter inh	HTT-AS promoter
O=[S+]([O-])(Nc1ccc2ccccc2c1)c1ccc(NCc2ccc(Cl)cc2O)cc1	10%	·	·
Fc1cccc(CNc2ncnc3ccc(-c4cccc(Cl)c4)cc23)c1	-3%	·	·
Cc1nc(NC(=O)N2CCC[C@@H]2C(N)=O)sc1-c1ccnc(C(C)(C)C(F)(F)F)c1	30µM*	-22%	-7%
COc1ccc(N2CCN(C(=O)C3CCN(Cc4nc(-c5ccc(Cl)cc5)oc4C)CC3)CC2)cc1	89µM*	-28%	-22%
C=C1CCC2C(C)(C(=O)O)CCCC2(C)C1CCC1=CCOC1=O (stereo not given)	3%[29.8 µM]	·	·
Cc1c(Cl)cccc1NC(=O)c1ccc2c(c1)CCCN2S(C)(=O)=O	2%	?	12%
CCCC(=O)N(c1ccc2oc(C)c(C(C)=O)c2c1)S(=O)(=O)c1ccc(CC)cc1	-6%	5µM*	-54%
Cc1ccc(-n2c(-c3cccc(C)c3)nc3c(cnn3-c3ccccc3)c2=O)cc1	?	0%	11%[11.5 µM]
Cc1ccc(Cl)cc1N1CCN(CCCNC(=O)c2ccc3nc(N4CCCCC4)sc3c2)CC1	?	?	-36%
O=C(NCCN1CCN(c2cccc(Cl)c2)CC1)Nc1ccccc1C(F)(F)F	-6%	-26%	-20%
N#Cc1ccc(-c2ccc(CNc3ccc(N4CCC(C#N)CC4)cc3)o2)cc1	-8%[57.5 µM]	·	·
